Measurements reported in PubChem BioAssay (EPA / NIEHS).
Several values for one entry are separate records, joined by “and”; a condition that tells them apart may be missing. Identical values can stand only once. Activity calls are given as the source filed them. Rule for the calls: active = hit-call score of the fitted dose curve at least 0.9, where 1 is the maximum; inactive = score below 0.9.

The compounds below were run on E-selectin (Homo sapiens) (UniProt P16581) (assay: BSK_LPS_Eselectin: BioMAP Diversity Plus: LPS Assay for Eselectin Biomarker Activity (AID 2283077)). Details: primary human HUVEC with PBMC; actives raise or lower the signal.
E-selectin (Homo sapiens), sequence (P16581 whole entry, looked up): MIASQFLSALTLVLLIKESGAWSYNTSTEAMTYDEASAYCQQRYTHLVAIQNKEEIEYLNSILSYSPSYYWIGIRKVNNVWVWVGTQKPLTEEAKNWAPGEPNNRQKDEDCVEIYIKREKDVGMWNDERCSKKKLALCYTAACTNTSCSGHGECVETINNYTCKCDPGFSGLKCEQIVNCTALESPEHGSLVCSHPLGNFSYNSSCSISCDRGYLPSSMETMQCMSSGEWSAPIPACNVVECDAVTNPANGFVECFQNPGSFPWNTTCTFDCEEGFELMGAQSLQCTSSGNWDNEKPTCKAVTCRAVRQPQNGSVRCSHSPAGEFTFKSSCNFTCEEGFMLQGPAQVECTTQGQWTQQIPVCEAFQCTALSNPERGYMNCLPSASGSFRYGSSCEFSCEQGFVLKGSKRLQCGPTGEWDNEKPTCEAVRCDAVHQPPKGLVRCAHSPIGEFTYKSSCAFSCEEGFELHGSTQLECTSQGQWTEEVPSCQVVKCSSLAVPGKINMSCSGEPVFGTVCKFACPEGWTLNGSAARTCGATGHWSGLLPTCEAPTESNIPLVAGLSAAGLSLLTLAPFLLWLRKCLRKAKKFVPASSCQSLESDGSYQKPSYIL
Experimental: BSK_LPS is a cell-based, multiplexed-readout assay that uses umbilical vein endothelium and peripheral blood mononuclear cells, a human vascular primary cell co-culture, with measurements taken at 24 hours after chemical dosing in a 96-well plate.BSK_LPS_Eselectin is an assay component measured in the BSK_LPS assay. It measures E-selectin antibody related to regulation of gene expression using ELISA technology.Data from the assay component BSK_LPS_Eselectin was analyzed into 1 assay endpoint. This assay endpoint, BSK_LPS_Eselectin, was analyzed with bidirectional fitting relative to DMSO as the negative control and baseline of activity. Using a type of binding reporter, gain or loss-of-signal activity can be used to understand changes in the signaling as they relate to the gene SELE. Furthermore, this assay endpoint can be referred to as a primary readout, because this assay has produced multiple assay endpoints where this one serves a signaling function. To generalize the intended target to other relatable targets, this assay endpoint is annotated to the cell adhesion molecules intended target family, where the subfamily is selectins.
The levels of cell surface (or secreted, indicated by the prefix "s") biomarker endpoints were measured by ELISA. Overt cytotoxicity to cells in confluent adherent cultures (all systems other than the BT system) was assessed by measuring total protein levels using sulforhodamine B (SRB) staining in parallel cultures at the time of biomarker measurements, indicated as SRB endpoints. For proliferation assays for adherent cell types, individual cell types are cultured at sub-confluence and relative cell numbers quantified by SRB staining at time points optimized for each system (48 h: 3C and CASM3C systems; 72 h: BT and HDF3CGF systems; 96 h: SAg system). SRB was performed by staining cells with 0.1% SRB after fixation with 10% TCA and reading wells at 560 nm.Viability and proliferation of PBMC (T cells) was quantified by Alamar Blue reduction for the SAg and BT systems. For PBMC viability (referred to as PBMC Cytotoxicity within the assay endpoint names), cells were plated (75,000/well in a 96-well plate) and then chemical samples added for 1 h before addition of activators, SEB and TSST-1 (20 ng/mL final concentration each). Cells were incubated for 90 h. Then, Alamar Blue (20 uL/well) (Invitrogen, Cat DAL1100) was added for 6 h, and the plates were read with a fluorescence microplate reader at 546/580 nm (excitation/emission). For PBMC proliferation, cells were plated and activated as above but incubated for only 16 h prior to addition of Alamar Blue. Plates were read after 6 h.

Structure (SMILES) | outcome | AC50
c1ccc2c(c1)-c1ccc3ccc4cccc5cc-2c1c3c45 | inactive | –
O=C1OC2(c3ccc(O)cc3Oc3cc(O)ccc32)c2ccccc21 | inactive | –
c1ccc(OCCOc2ccccc2)cc1 | inactive | –
CCCCCCCCCCCCS | – | 20 µM (active)
C=C1CC/C=C(\C)CC[C@@H]2[C@@H]1CC2(C)C | – | 21.2 µM (active)
CCCCCCCCCC(=O)OCC | inactive | –
CCCCOCCOCCO | inactive | –
O=S(=O)(O)C(F)(F)C(F)(F)OC(F)(F)C(F)(F)F | inactive | –
CCCCN(CCO)CCO | inactive | –
CCCCCCCC1CCCC1=O (stereo not given) | inactive | –
CC(=O)OCC=C(C)CCC=C(C)CCC=C(C)C | inactive | –
CC(C)CCCC(C)(C)O | inactive | –
CC/C(=C(\c1ccccc1)c1ccc(OCCN(C)C)cc1)c1ccccc1 | – | 28.3 µM (active) and 14.3 µM (active)
OCC(F)(OC(F)(F)C(F)(OC(F)(F)C(F)(F)C(F)(F)F)C(F)(F)F)C(F)(F)F (stereo not given) | – | 5.03 µM (active) and 3.77 µM (active)
CC1=CC(C)C(C=O)C(C)C1 (stereo not given) (tested in a mixture with another compound) | inactive | –
CC(C)(C)c1cccc(O)c1 | inactive | –
O=C(O)C(F)(F)OC(F)(F)C(F)(F)OC(F)(F)C(F)(F)C(F)(F)C(F)(F)F | inactive | –
CCn1cc(C(=O)O)c(=O)c2ccc(C)nc21 | inactive | –
OCCN1CCOCC1 | inactive | –
C#C[C@]1(O)CC[C@H]2[C@@H]3CCc4cc(O)ccc4[C@H]3CC[C@@]21C | inactive | –

Structure (SMILES) | outcome | AC50
Nc1ccc(N)c([N+](=O)[O-])c1 | inactive | –
CC(=O)c1ccc(C)cc1 | inactive | –
CC1(C)[C@H](C=C(Cl)Cl)[C@H]1C(=O)OCc1cccc(Oc2ccccc2)c1 | inactive | –
CCCO[Si](OCCC)(OCCC)OCCC | inactive | –
CCOC(=O)CCCCCCCCC(=O)OCC | inactive | –
CC(C)Cc1ccc(C(C)C(=O)O)cc1 (stereo not given) | inactive | –
O=C(O)C(F)(F)C(F)(F)C(F)(F)C(F)(F)C(F)(F)C(F)(F)C(F)(F)C(F)F | inactive | –
CC(=O)OC(C)(C)C1CC=C(C)CC1 (stereo not given) | inactive | –
NC(=O)c1c(Cl)cccc1Cl | inactive | –
CC(C)(CO)CO | inactive | –
CCC(=O)OCC=Cc1ccccc1 | inactive | –
O=S1(=O)CC(Cl)(Cl)C(Cl)(Cl)C1 | – | 1.1 µM (active)
C=C(C)C(=O)OCCC(F)(F)C(F)(F)C(F)(F)C(F)(F)C(F)(F)C(F)(F)C(F)(F)C(F)(F)F | inactive | –
c1ccc(Sc2ccccc2)cc1 | – | 33.1 µM (active)
C=C(F)C(=O)OC(C(F)(F)F)C(F)(F)F | inactive | –
C[C@]12CC[C@@H]3c4ccc(O)cc4CC[C@H]3[C@@H]1CC[C@@H]2O | inactive | –
CCOC(=O)C=Cc1ccccc1 | inactive | –
COC(=O)c1ccc(C(=O)OC)cc1 | inactive | –
COc1ccccc1NC(=O)CC(C)=O | inactive | –
C=C(C)C(N)=O | inactive | –
